Inconclusive results are not listed. Calls of active or inactive are those of the source. How the source made its calls: active means hit-call score of the fitted dose curve at least 0.9, where 1 is the maximum; inconclusive means response in the unintended direction; inactive means score below 0.9.

Broadly, the AC50 is the midpoint of the concentration-response curve, whichever way the signal moves.

Chain of human Retinoid X Receptor beta (RXRb), RXRB (gene 6257) (P28702 whole entry, looked up): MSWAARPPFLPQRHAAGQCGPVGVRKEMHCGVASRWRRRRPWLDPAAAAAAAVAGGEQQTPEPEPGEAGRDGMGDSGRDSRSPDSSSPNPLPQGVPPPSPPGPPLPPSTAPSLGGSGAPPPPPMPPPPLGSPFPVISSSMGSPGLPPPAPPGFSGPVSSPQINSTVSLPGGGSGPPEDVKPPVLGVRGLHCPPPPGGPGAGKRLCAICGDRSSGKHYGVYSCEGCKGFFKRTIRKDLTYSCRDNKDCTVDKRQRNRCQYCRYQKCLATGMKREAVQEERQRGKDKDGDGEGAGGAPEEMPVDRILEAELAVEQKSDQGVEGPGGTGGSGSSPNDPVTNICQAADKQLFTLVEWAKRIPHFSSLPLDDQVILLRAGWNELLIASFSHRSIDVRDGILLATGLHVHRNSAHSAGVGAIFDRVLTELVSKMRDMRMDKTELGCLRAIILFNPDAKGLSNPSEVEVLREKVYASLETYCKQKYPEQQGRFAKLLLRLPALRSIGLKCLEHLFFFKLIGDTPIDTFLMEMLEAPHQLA

The experiment addresses human Retinoid X Receptor beta (RXRb), RXRB (gene 6257) (UniProt P28702). Description: ATG_hRXRb_EcoTox2: Attagene TRANS-FACTORIAL EcoTox-2 HepG2 Assay for human Retinoid X Receptor beta (RXRb). As for the experimental part:
ATG_EcoTox2 is a cell-based, multiplexed assay created by modifying the existing Attagene TRANS-FACTORIAL system to include a panel of nuclear receptors from some or all the following species: human (Homo sapiens), african clawed frog (Xenopus laevis), rainbow trout (Oncorhynchus mykiss), japanese medaka (Oryzias latipes), and zebrafish (Danio rerio). The ECOTOX2-FACTORIAL format uses HepG2, a human liver cell line, with measurements taken at 24 hours after chemical dosing in a 24-well plate. ATG_hRXRb_EcoTox2 is one of 29 assay components calculated in the ATG_EcoTox2 assay. It is designed to make measurements of mRNA induction, a form of inducible reporter, as detected with fluorescence intensity signals by Reverse transcription polymerase chain reaction (RT-PCR) and Capillary electrophoresis technology.The assay endpoint ATG_hRXRb_EcoTox2 was analyzed in the positive analysis fitting direction relative to DMSO as the negative control and baseline of activity. Using a type of inducible reporter, measures of mRNA for gain-of-signal activity can be used to understand the reporter gene at the transcription factor-level as they relate to the gene RXRb. Furthermore, this assay endpoint can be referred to as a primary readout, because this assay has produced multiple assay endpoints where this one serves a reporter gene function. To generalize the intended target to other relatable targets, this assay endpoint is annotated to the nuclear receptor intended target family, where the subfamily is non-steroidal.
Human liver HepG2 cells are transiently transfected with multiple reporter transcription units (MRTUs) in 6-well plates using FuGene 6 reagent (Roche; 3 ml FuGene/1 mg DNA). The MRTU constructs are regulated by a cis-regulating element (promoter). Each RTU expresses a GAL4-UAS that regulates the transcription of a nearby target reporter gene sequence. A major difference between the CIS and TRANS system is that in CIS activities of endogenous TFs are measured, whereas the TRANS assay evaluates changes in activities of exogenous, chimeric NR-Gal4 proteins. […] At the end of 24 hour incubation, total RNA was isolated using TriZol reagent (Invitrogen). The isolated RNA is then reverse-transcribed using oligo(dT) primer and Mo-MLV reverse transcriptase (Invitrogen) with DNAse I (Ambion) treatment for 30 min. The one-tenth of the produced cDNA was amplified by PCR using Taq DNA polymerase (Invitrogen) and two reporter sequence-specific primers. […] The fragments were purified using Qiaquick PCR columns (Qiagen), analyzed on an ABI 3130xL genetic analyzer (Applied Biosystems) with peak positions identified by using a set of X-rhodamine (ROX)-labeled MapMarker1000 molecular weight standards (BioVentures). […]
With `O=S(=O)(O)C(F)(F)C(F)(F)C(F)(F)C(F)(F)C(F)(F)C(F)(F)F`, the call was inactive. Turning to `CCCCOCN(C(=O)CCl)c1c(CC)cccc1CC`, the AC50 was 36.6 µM (active). Take `O=C(O)C(F)(F)C(F)(F)C(F)(F)C(F)(F)C(F)(F)C(F)(F)C(F)(F)F`: the AC50 is 29 µM (active). Consider `[Cl][Sn]([c]1ccccc1)([c]1ccccc1)[c]1ccccc1`, for which the AC50 was 0.041 µM (active).
